Among the data in PubChem BioAssay (EPA / NIEHS) are outcome and AC50 values, retold here.

SMILES strings stand for the structures. Active and inactive are the calls of the source. The calls were made as follows: active = hit-call score of the fitted dose curve at least 0.9, where 1 is the maximum; inactive = score below 0.9.

Read-out in test [1]: urokinase plasminogen activator (uPA), PLAU (gene 5328)
Put plainly: BSK_KF3CT_uPA: BioMAP Diversity Plus: KF3CT Assay for urokinase plasminogen activator (uPA) Biomarker Activity (AID 2283075). To be noted: primary human keratinocytes with fibroblasts; actives raise or lower the signal. The procedure, abridged:
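ELISA read-out of uPA 24 h after dosing human skin keratinocytes co-cultured with foreskin fibroblasts. Signal change fitted both ways relative to DMSO; sulforhodamine B on parallel cultures marks overt cytotoxicity.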

Read-out in test [2]: CD40, CD40 (gene 958)
Kind of test: BSK_LPS_CD40: BioMAP Diversity Plus: LPS Assay for CD40 Biomarker Activity (AID 2283076). Conditions: primary human HUVEC with PBMC; actives raise or lower the signal. In a few lines: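 Primary human umbilical vein endothelial cells co-cultured with peripheral blood mononuclear cells, LPS-stimulated, were dosed with chemical and read 24 h later. CD40 levels were measured by ELISA and fitted bidirectionally against DMSO as negative control and baseline.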

Read-out in test [3]: E-selectin (Homo sapiens) (UniProt P16581)
Kind of test: BSK_LPS_Eselectin: BioMAP Diversity Plus: LPS Assay for Eselectin Biomarker Activity (AID 2283077). To be noted: primary human HUVEC with PBMC; actives raise or lower the signal. The procedure, abridged: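 Human umbilical vein endothelial cells co-cultured with peripheral blood mononuclear cells under LPS stimulation; E-selectin measured by ELISA 24 h after chemical dosing. Activity fitted bidirectionally against DMSO as negative control and baseline.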

Read-out in test [4]: Interleukin-8 (IL8), CXCL8 (gene 3576)
Put plainly: BSK_LPS_IL8: BioMAP Diversity Plus: LPS Assay for Interleukin-8 (IL8) Biomarker Activity (AID 2283078). Conditions: primary human HUVEC with PBMC; actives raise or lower the signal. The procedure, abridged: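 Human umbilical vein endothelial cells co-cultured with PBMC were stimulated with LPS; IL-8 levels were measured by ELISA 24 h after chemical dosing. Activity was fitted bidirectionally against DMSO as negative control and baseline.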

The nature of test [5]: BSK_LPS_SRB: Viability Assessment in the BioMAP Diversity Plus: LPS Assay (AID 2283079).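 Also: total protein by sulforhodamine B absorbance as a cytotoxicity measure; measured one day after compound addition.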 To be noted: primary human HUVEC with PBMC. In a few lines:
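Human umbilical vein endothelial cells co-cultured with PBMC (LPS system) were dosed for 24 h. Total protein was stained with 0.1% sulforhodamine B after 10% TCA fixation, read at 560 nm, and fitted bidirectionally against DMSO baseline.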

Read-out in test [6]: Interleukin-1 alpha (IL1a), IL1A (gene 3552)
Put plainly: BSK_LPS_IL1a: BioMAP Diversity Plus: LPS Assay for Interleukin-1 alpha (IL1a) Biomarker Activity (AID 2283080). Conditions: primary human HUVEC with PBMC; actives raise or lower the signal. In a few lines: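 Human umbilical vein endothelial cells co-cultured with peripheral blood mononuclear cells were LPS-stimulated and exposed to test chemicals for 24 h. IL-1 alpha was quantified by ELISA, with bidirectional curve fitting against DMSO as the negative control and baseline.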

Read-out in test [7]: Monocyte Chemoattractant Protein-1 (MCP1), CCL2 (gene 6347)
Put plainly: BSK_LPS_MCP1: BioMAP Diversity Plus: LPS Assay for Monocyte Chemoattractant Protein-1 (MCP1) Biomarker Activity (AID 2283081). Conditions: primary human HUVEC with PBMC; actives raise or lower the signal. The procedure, abridged: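 HUVEC plus PBMC co-culture (human primary cells, LPS system) exposed to test chemical for 24 h; MCP-1 measured by ELISA. Bidirectional curve fitting against DMSO baseline; parallel SRB total-protein staining flags overt cytotoxicity.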

Test [8] is described as follows: BSK_LPS_PGE2: BioMAP Diversity Plus: LPS Assay for Prostaglandin E2 (PGE2) Biomarker Activity (AID 2283082). Conditions: primary human HUVEC with PBMC; actives raise or lower the signal. The procedure, abridged:
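Primary human endothelial cells and blood mononuclear cells, co-cultured with LPS, receive test chemical; PGE2 ELISA follows at 24 h, with SRB-stained parallel cultures flagging cytotoxicity.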

Read-out in test [9]: Macrophage colony-stimulating factor (MCSF), CSF1 (gene 1435)
Put plainly: BSK_LPS_MCSF: BioMAP Diversity Plus: LPS Assay for Macrophage colony-stimulating factor (MCSF) Biomarker Activity (AID 2283083). To be noted: primary human HUVEC with PBMC; actives raise or lower the signal. In a few lines:
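Human umbilical vein endothelial cells co-cultured with peripheral blood mononuclear cells were exposed to compound for 24 h. M-CSF levels were measured by ELISA, and bidirectional curve fitting used DMSO as the negative control and baseline.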

Read-out in test [10]: Tissue Factor, F3 (gene 2152)
Put plainly: BSK_LPS_TissueFactor: BioMAP Diversity Plus: LPS Assay for Tissue Factor Biomarker Activity (AID 2283084). To be noted: primary human HUVEC with PBMC; actives raise or lower the signal. In a few lines: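 Human umbilical vein endothelial cells co-cultured with peripheral blood mononuclear cells were dosed and stimulated with LPS. Cell-surface CD142 was quantified by ELISA at 24 h. Activity was fitted bidirectionally against DMSO baseline.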

Read-out in test [11]: Tumor necrosis factor (Homo sapiens) (UniProt P01375)
Kind of test: BSK_LPS_TNFa: BioMAP Diversity Plus: LPS Assay for Tumour Necrosis Factor alpha (TNFa) Biomarker Activity (AID 2283085). To be noted: primary human HUVEC with PBMC; actives raise or lower the signal. In a few lines: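 ELISA-based TNFa endpoint in a human endothelial–PBMC co-culture sampled 24 h post-exposure. Curves were fitted in both directions using DMSO as baseline of activity.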

Read-out in test [12]: Vascular cell adhesion molecule 1 (VCAM1), VCAM1 (gene 7412)
Kind of test: BSK_LPS_VCAM1: BioMAP Diversity Plus: LPS Assay for Vascular cell adhesion molecule 1 (VCAM1) Biomarker Activity (AID 2283086). Conditions: primary human HUVEC with PBMC; actives raise or lower the signal. In a few lines: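 Measured by ELISA: VCAM-1 in LPS-activated HUVEC/PBMC co-cultures 24 h after treatment. Values reflect bidirectional fitting with DMSO as baseline.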

Read-out in another test: CD38, CD38 (gene 952)
Put plainly: BSK_SAg_CD38: BioMAP Diversity Plus: SAg Assay for CD38 Biomarker Activity (AID 2283087). Conditions: primary human HUVEC with PBMC; actives raise or lower the signal. In a few lines: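 Measures CD38 on a human endothelial/PBMC co-culture driven by SEB and TSST-1, 24 h after compound exposure, using ELISA with fluorescence detection; DMSO defines baseline for bidirectional curve fitting.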

Read-out in test [13]: CD40, CD40 (gene 958)
Put plainly: BSK_SAg_CD40: BioMAP Diversity Plus: SAg Assay for CD40 Biomarker Activity (AID 2283088). Conditions: primary human HUVEC with PBMC; actives raise or lower the signal. The procedure, abridged:
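Human umbilical vein endothelial cells co-cultured with PBMC; CD40 levels measured by ELISA with fluorescence read-out 24 h after chemical dosing. Gain or loss of signal fitted bidirectionally against DMSO baseline.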

Read-out in test [14]: Monocyte Chemoattractant Protein-1 (MCP1), CCL2 (gene 6347)
Put plainly: BSK_SAg_MCP1: BioMAP Diversity Plus: SAg Assay for Monocyte Chemoattractant Protein-1 (MCP1) Biomarker Activity (AID 2283090). Conditions: primary human HUVEC with PBMC; actives raise or lower the signal. In a few lines:
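Values derive from bidirectional fitting of ELISA-measured MCP1 against DMSO controls. Readings were taken 24 h after dosing human vascular endothelial cells co-cultured with peripheral blood mononuclear cells under superantigen stimulation.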

Read-out in test [15]: E-selectin (Homo sapiens) (UniProt P16581)
Put plainly: BSK_SAg_Eselectin: BioMAP Diversity Plus: SAg Assay for Eselectin Biomarker Activity (AID 2283091). To be noted: primary human HUVEC with PBMC; actives raise or lower the signal. In a few lines: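 HUVEC co-cultured with PBMC, compound dosed then read at 24 h; E-selectin measured by ELISA. Activity fitted bidirectionally against DMSO as negative control and baseline.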

Read-out in test [16]: Monokine induced gamma interferon (MIG), CXCL9 (gene 4283)
Put plainly: BSK_SAg_MIG: BioMAP Diversity Plus: SAg Assay for Monokine induced gamma interferon (MIG) Biomarker Activity (AID 2283092). To be noted: primary human HUVEC with PBMC; actives raise or lower the signal. The procedure, abridged:
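HUVEC plus human PBMC co-culture, chemicals dosed and MIG (CXCL9) quantified by ELISA at 24 h. Bidirectional curve fitting against DMSO as negative control and baseline, so both gain and loss of signal count as activity.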

Test [17] in a line: BSK_SAg_PBMCCytotoxicity: PBMC Cytotoxicity Assessment in the BioMAP Diversity Plus: SAg Assay (AID 2283093).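 Also: PBMC viability measured as Alamar Blue reduction fluorescence at 546/580 nm; fitted both ways against DMSO so a hit may be loss or gain of signal.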 Conditions: primary human HUVEC with PBMC. The procedure, abridged:
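Alamar Blue reduction (6 h, ex/em 546/580 nm) read after 90 h culture of PBMC pre-dosed 1 h then stimulated with SEB plus TSST-1, 20 ng/mL each. Gain or loss of signal fitted relative to DMSO.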

Read-out in test [18]: Interleukin-8 (IL8), CXCL8 (gene 3576)
Kind of test: BSK_SAg_IL8: BioMAP Diversity Plus: SAg Assay for Interleukin-8 (IL8) Biomarker Activity (AID 2283094). Conditions: primary human HUVEC with PBMC; actives raise or lower the signal. In a few lines:
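Primary human endothelial cells with PBMC, exposed 24 h; IL-8 determined by ELISA, analysed bidirectionally relative to DMSO.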

Test [19] can be described thus: BSK_SAg_Proliferation: Cell Proliferation Assessment in the BioMAP Diversity Plus: SAg Assay (AID 2283095).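 Also: relative cell number as total protein by SRB absorbance in sub-confluent culture.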 Conditions: primary human HUVEC with PBMC. The procedure, abridged: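 A human primary co-culture of umbilical vein endothelium and blood mononuclear cells receives compound; relative cell number is quantified at 96 h by SRB staining and 560 nm absorbance, with DMSO-referenced bidirectional curve fitting.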

Chain of E-selectin (Homo sapiens) (P16581 whole entry, looked up): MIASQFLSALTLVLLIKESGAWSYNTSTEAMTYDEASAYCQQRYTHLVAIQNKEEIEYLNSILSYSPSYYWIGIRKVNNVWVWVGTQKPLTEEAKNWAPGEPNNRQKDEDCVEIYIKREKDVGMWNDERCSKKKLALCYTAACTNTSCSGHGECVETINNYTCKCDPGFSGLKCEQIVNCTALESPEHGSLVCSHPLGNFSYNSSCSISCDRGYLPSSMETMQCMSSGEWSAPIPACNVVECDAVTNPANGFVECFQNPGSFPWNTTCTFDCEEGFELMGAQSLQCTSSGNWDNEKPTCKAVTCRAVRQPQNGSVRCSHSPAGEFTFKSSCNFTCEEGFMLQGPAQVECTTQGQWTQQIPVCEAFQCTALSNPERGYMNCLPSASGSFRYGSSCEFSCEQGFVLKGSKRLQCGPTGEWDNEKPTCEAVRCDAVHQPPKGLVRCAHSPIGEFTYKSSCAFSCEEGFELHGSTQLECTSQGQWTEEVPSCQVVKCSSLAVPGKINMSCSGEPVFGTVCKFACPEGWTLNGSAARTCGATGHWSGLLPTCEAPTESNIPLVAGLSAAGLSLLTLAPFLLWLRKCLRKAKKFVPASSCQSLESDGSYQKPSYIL
Chain of Tumor necrosis factor (Homo sapiens) (P01375 whole entry, looked up): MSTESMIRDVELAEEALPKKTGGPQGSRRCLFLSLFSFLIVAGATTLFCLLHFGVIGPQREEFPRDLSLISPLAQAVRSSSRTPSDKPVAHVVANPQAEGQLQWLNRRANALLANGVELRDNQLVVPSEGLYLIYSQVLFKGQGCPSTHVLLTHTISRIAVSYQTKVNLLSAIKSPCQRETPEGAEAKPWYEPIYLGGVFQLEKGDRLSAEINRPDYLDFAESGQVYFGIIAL

Take `C=CC=CC=CCCCCC`: the outcome was “inactive” in test [1]; “inactive” with CD40, CD40 (gene 958) [2]; “inactive” in test [3]; “inactive” in [4]; “inactive” in [5]; “inactive” in test [6]. Besides, the result in test [7], in test [8], in [9], in [10], in test [11] and in test [12] was inactive. In addition, the outcome with CD38, CD38 (gene 952) is “inactive”; in the test with CD40, CD40 (gene 958) [13] it was “inactive”; in [14], “inactive”; in test [15], “inactive”; in [16], “inactive”; in test [17] it was “inactive”. Further, in test [18], the outcome was inactive. In addition, the AC50 (in general, the concentration at which the activity in the assay is half-maximal) in test [19] is 6.71 µM (active).

Turning to `CCCCC(CC)COCC1CO1` (stereo not given), the outcome in [1] was “inactive”; in the test with CD40, CD40 (gene 958) [2], “inactive”; in [3], “inactive”; in test [4], “inactive”; in test [5], “inactive”; in test [6] it was “inactive”. Also, the result in [7], in [8], in test [9], in [10], in [11] and in [12] was inactive. Also, the outcome with CD38, CD38 (gene 952) was “inactive”; with CD40, CD40 (gene 958) [13], “inactive”; in [14], “inactive”; in test [15], “inactive”; in test [16] it was “inactive”; in [17], “inactive”. For the same compound, the outcome in test [18] and in test [19] was inactive.

`CCO[Si](C)(OCC)OCC`: the outcome in test [1] was “inactive”; with CD40, CD40 (gene 958) [2] it was “inactive”; in test [3], “inactive”; in test [4], “inactive”; in [5], “inactive”; in test [6], “inactive”. In addition, the result in test [7], in test [8], in [9], in [10], in test [11] and in test [12] was inactive. Further, the outcome in the test with CD38, CD38 (gene 952) is “inactive”; in the test with CD40, CD40 (gene 958) [13], “inactive”; in test [14], “inactive”; in test [15], “inactive”; in [16], “inactive”; in test [17], “inactive”. For the same compound, the result in test [18] and in test [19] was inactive.

As for `O=c1c2ccccc2oc2ccccc12`, the outcome in test [1] is “inactive”; with CD40, CD40 (gene 958) [2], “inactive”; in [3], “inactive”; in test [4], “inactive”; in [5], “inactive”; in test [6], “inactive”. The outcome in test [7], in [8], in [9], in [10], in [11] and in test [12] was inactive. Further, the outcome with CD38, CD38 (gene 952) was “inactive”; in the test with CD40, CD40 (gene 958) [13], “inactive”; in test [14], “inactive”; in [15], “inactive”; in test [16], “inactive”; in test [17], “inactive”. Moreover, the outcome in test [18] and in test [19] was inactive.

Take `O=C1CCCN1CCO`: the outcome in [1] was “inactive”; with CD40, CD40 (gene 958) [2], “inactive”; in [3], “inactive”; in [4] it was “inactive”; in [5], “inactive”; in test [6], “inactive”. The result in test [7], in test [8], in [9], in test [10], in test [11] and in test [12] was inactive. Further, the outcome was “inactive” in the test with CD38, CD38 (gene 952); “inactive” with CD40, CD40 (gene 958) [13]; “inactive” in test [14]; “inactive” in test [15]; “inactive” in [16]; “inactive” in test [17]. Besides, the outcome in [18] and in test [19] was inactive.
